This note sets out measurements from the supplement of paper PMC4022240.

± gives the standard deviation.

Test in all cases: peptide microarray binding signal (635 nm), min-max normalized on array (fraction of array maximum); higher = stronger binding
Holding throughout (details): peptide region: H3 1-13

The target in test [1] is T1, HaloTag-ATRX ADD domain (163-292).
T1 chain: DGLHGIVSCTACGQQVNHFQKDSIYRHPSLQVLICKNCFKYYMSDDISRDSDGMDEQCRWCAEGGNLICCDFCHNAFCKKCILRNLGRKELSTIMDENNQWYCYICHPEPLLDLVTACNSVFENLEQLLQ
As for the experimental part: (§1)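 Histone 13-mer peptides were synthesized as cellulose conjugates with a C-terminal 20-atom PEG linker and printed in triplicate on nitrocellulose. The sequence given is the unmodified backbone; PTMs (Kme1/2/3, Kac, Sph/Tph, Rme/Rme2a/Rme2s, Rcit) are listed in the label and the 'peptide modifications' condition. Slides were probed at 4 °C for 1 h with biotin-labelled (HQ)5-HaloTag reader fusions (ATRX-ADD, ING2-PHD) then streptavidin-Alexa647, or with rabbit histone antibodies then anti-rabbit Alexa647. The mean 635 nm signal of the triplicate spots was scaled 0-1 between the lowest and highest values on each array.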

Test [2] deals with HaloTag-ING2 PHD (mouse Ing2 200-280). As for the experimental part: as §1
For test [3], the target named is anti-H3K4me3 antibody ab8580. As for the experimental part:
as §1

Test [4] addresses anti-H3K9me3 antibody ab8898. As for the experimental part: as §1
Where [5] appears, read: peptide modifications: H3R2me1 H3K4me3, binder concentration: 1:2,000 dilution.
Where [6] appears, read: peptide modifications: H3R2me1 H3K4me3, binder concentration: 1:10,000 dilution.
[7] abbreviates: peptide modifications: H3R2cit H3T6ph, binder concentration: 1:2,000 dilution.
The mark [8] stands for this setting: peptide modifications: H3R2cit H3T6ph, binder concentration: 1:10,000 dilution.
Setting [9] is: peptide modifications: H3R2me1 H3K9me1, binder concentration: 1:2,000 dilution.
Setting [10] is: peptide modifications: H3R2me1 H3K9me1, binder concentration: 1:10,000 dilution.
Where [11] appears, read: peptide modifications: H3R2me1 H3T6ph, binder concentration: 1:2,000 dilution.
The mark [12] stands for this setting: peptide modifications: H3R2me1 H3T6ph, binder concentration: 1:10,000 dilution.
The mark [13] stands for this setting: peptide modifications: H3R2me1 H3K9ac, binder concentration: 1:2,000 dilution.
Where [14] appears, read: peptide modifications: H3R2me1 H3K9ac, binder concentration: 1:10,000 dilution.
Where [15] appears, read: peptide modifications: H3R2me1 H3K4me2, binder concentration: 1:2,000 dilution.
Where [16] appears, read: peptide modifications: H3R2me1 H3K4me2, binder concentration: 1:10,000 dilution.
The mark [17] stands for this setting: peptide modifications: H3R2me1 H3K4me1, binder concentration: 1:2,000 dilution.
[18] abbreviates: peptide modifications: H3R2me1 H3K4me1, binder concentration: 1:10,000 dilution.
The mark [19] stands for this setting: peptide modifications: H3R2me2a H3K4me2, binder concentration: 1:2,000 dilution.
The mark [20] stands for this setting: peptide modifications: H3R2me2a H3K4me2, binder concentration: 1:10,000 dilution.
Where [21] appears, read: peptide modifications: H3R2me1, binder concentration: 1:2,000 dilution.
[22] abbreviates: peptide modifications: H3R2me1, binder concentration: 1:10,000 dilution.
The mark [23] stands for this setting: peptide modifications: H3R2me2a H3K4me1, binder concentration: 1:2,000 dilution.
The mark [24] stands for this setting: peptide modifications: H3R2me2a H3K4me1, binder concentration: 1:10,000 dilution.

For the molecule ARTKQTARKSTGG [H3 1-13 A Rme T Kme3 Q T A R K S T G G], the “peptide microarray binding signal” value in test [1] (peptide modifications: H3R2me1 H3K4me3, binder concentration: 50 nM) came to 0.00765 ± 0.00016; in test [1] (peptide modifications: H3R2me1 H3K4me3, binder concentration: 500 nM) it was 0.0187 ± 0.00094; in test [2] (peptide modifications: H3R2me1 H3K4me3, binder concentration: 10 nM) it was 0.267 ± 0.048; in test [2] (peptide modifications: H3R2me1 H3K4me3, binder concentration: 100 nM), 0.215 ± 0.13; in test [3] (setting [5]), 0.449 ± 0.19; in test [3] (setting [6]), 0.243 ± 0.053. The “peptide microarray binding signal” value in test [4] (setting [5]) is 0.106 ± 0.018; in test [4] (setting [6]), 0.0312 ± 0.0012.

Turning to ARTKQTARKSTGG [H3 1-13 A Rcit T K Q Tph A R K S T G G], the “peptide microarray binding signal” value turned out to be 0.00621 ± 0.00039 in test [1] (peptide modifications: H3R2cit H3T6ph, binder concentration: 50 nM); 0.0199 ± 0.0043 in test [1] (peptide modifications: H3R2cit H3T6ph, binder concentration: 500 nM); 0.00382 ± 0.00065 in test [2] (peptide modifications: H3R2cit H3T6ph, binder concentration: 10 nM); 0.0157 ± 0.0039 in test [2] (peptide modifications: H3R2cit H3T6ph, binder concentration: 100 nM); 0.00345 ± 0.00082 in test [3] (setting [7]); 0.00348 ± 0.00034 in test [3] (setting [8]). The “peptide microarray binding signal” value in test [4] (setting [7]) was determined as 0.00166 ± 0.00026; in test [4] (setting [8]) it was 0.00173 ± 0.00011.

For the molecule ARTKQTARKSTGG [H3 1-13 A Rme T K Q T A R Kme1 S T G G], the “peptide microarray binding signal” value in test [1] (peptide modifications: H3R2me1 H3K9me1, binder concentration: 50 nM) came to 0.0572 ± 0.0022; in test [1] (peptide modifications: H3R2me1 H3K9me1, binder concentration: 500 nM), 0.108 ± 0.011; in test [2] (peptide modifications: H3R2me1 H3K9me1, binder concentration: 10 nM), 0.0402 ± 0.0095; in test [2] (peptide modifications: H3R2me1 H3K9me1, binder concentration: 100 nM) it was 0.0772 ± 0.0086; in test [3] (setting [9]), 0.00991 ± 0.0016; in test [3] (setting [10]), 0.008959 ± 8.7e-05. Also, the “peptide microarray binding signal” value in test [4] (setting [9]) worked out at 0.00462 ± 0.00079; in test [4] (setting [10]), 0.0045 ± 0.00015.

As for ARTKQTARKSTGG [H3 1-13 A Rme T K Q Tph A R K S T G G], the “peptide microarray binding signal” value in test [1] (peptide modifications: H3R2me1 H3T6ph, binder concentration: 50 nM) came to 0.00589 ± 0.00086; in test [1] (peptide modifications: H3R2me1 H3T6ph, binder concentration: 500 nM), 0.00971 ± 0.00097; in test [2] (peptide modifications: H3R2me1 H3T6ph, binder concentration: 10 nM), 0.00269 ± 4e-05; in test [2] (peptide modifications: H3R2me1 H3T6ph, binder concentration: 100 nM), 0.0186 ± 0.0023; in test [3] (setting [11]) it was 0.000774 ± 4.3e-05; in test [3] (setting [12]) it was 0.000799 ± 2.2e-05. For the same molecule, the “peptide microarray binding signal” value in test [4] (setting [11]) is 0.0018 ± 6.1e-05; in test [4] (setting [12]) it was 0.000634 ± 1.2e-05.

As to ARTKQTARKSTGG [H3 1-13 A Rme T K Q T A R Kac S T G G], the “peptide microarray binding signal” value in test [1] (peptide modifications: H3R2me1 H3K9ac, binder concentration: 50 nM) was determined as 0.0167 ± 0.0025; in test [1] (peptide modifications: H3R2me1 H3K9ac, binder concentration: 500 nM) it was 0.121 ± 0.14; in test [2] (peptide modifications: H3R2me1 H3K9ac, binder concentration: 10 nM) it was 0.0337 ± 0.00085; in test [2] (peptide modifications: H3R2me1 H3K9ac, binder concentration: 100 nM) it was 0.0529 ± 0.0063; in test [3] (setting [13]), 0.0105 ± 0.0012; in test [3] (setting [14]), 0.00999 ± 0.00055. Moreover, the results for the “peptide microarray binding signal” value in test [4] (setting [13]) and in test [4] (setting [14]) were 0.085 ± 0.13 and 0.0364 ± 0.046, respectively.

Regarding ARTKQTARKSTGG [H3 1-13 A Rme T Kme2 Q T A R K S T G G], the “peptide microarray binding signal” value in test [1] (peptide modifications: H3R2me1 H3K4me2, binder concentration: 50 nM) is 0.00715 ± 0.0002; in test [1] (peptide modifications: H3R2me1 H3K4me2, binder concentration: 500 nM), 0.017 ± 0.0047; in test [2] (peptide modifications: H3R2me1 H3K4me2, binder concentration: 10 nM) it was 0.219 ± 0.059; in test [2] (peptide modifications: H3R2me1 H3K4me2, binder concentration: 100 nM), 0.175 ± 0.047; in test [3] (setting [15]), 0.269 ± 0.14; in test [3] (setting [16]) it was 0.0639 ± 0.0072. Also, the “peptide microarray binding signal” value worked out at 0.00439 ± 0.0014 in test [4] (setting [15]) and 0.00392 ± 0.00093 in test [4] (setting [16]).

ARTKQTARKSTGG [H3 1-13 A Rme T Kme Q T A R K S T G G]: the “peptide microarray binding signal” value stood at 0.00746 ± 0.00026 in test [1] (peptide modifications: H3R2me1 H3K4me1, binder concentration: 50 nM); 0.0155 ± 0.00095 in test [1] (peptide modifications: H3R2me1 H3K4me1, binder concentration: 500 nM); 0.0585 ± 0.006 in test [2] (peptide modifications: H3R2me1 H3K4me1, binder concentration: 10 nM); 0.147 ± 0.034 in test [2] (peptide modifications: H3R2me1 H3K4me1, binder concentration: 100 nM); 0.0545 ± 0.02 in test [3] (setting [17]); 0.023 ± 0.0071 in test [3] (setting [18]). Further, the “peptide microarray binding signal” value in test [4] (setting [17]) turned out to be 0.00248 ± 0.00029; in test [4] (setting [18]) it was 0.00127 ± 1.3e-05.

In the case of ARTKQTARKSTGG [H3 1-13 A Rme2a T Kme2 Q T A R K S T G G], the “peptide microarray binding signal” value amounted to 0.00837 ± 0.00013 in test [1] (peptide modifications: H3R2me2a H3K4me2, binder concentration: 50 nM); 0.0168 ± 0.00084 in test [1] (peptide modifications: H3R2me2a H3K4me2, binder concentration: 500 nM); 0.0141 ± 0.00071 in test [2] (peptide modifications: H3R2me2a H3K4me2, binder concentration: 10 nM); 0.0206 ± 0.0044 in test [2] (peptide modifications: H3R2me2a H3K4me2, binder concentration: 100 nM); 0.0754 ± 0.017 in test [3] (setting [19]); 0.0898 ± 0.0086 in test [3] (setting [20]). Moreover, the “peptide microarray binding signal” value in test [4] (setting [19]) is 0.00464 ± 0.0004; in test [4] (setting [20]) it was 0.00386 ± 0.00011.

With ARTKQTARKSTGG [H3 1-13 A Rme T K Q T A R K S T G G], the “peptide microarray binding signal” value came out at 0.0145 ± 0.00019 in test [1] (peptide modifications: H3R2me1, binder concentration: 50 nM); 0.0334 ± 0.0026 in test [1] (peptide modifications: H3R2me1, binder concentration: 500 nM); 0.0175 ± 0.0043 in test [2] (peptide modifications: H3R2me1, binder concentration: 10 nM); 0.0456 ± 0.0031 in test [2] (peptide modifications: H3R2me1, binder concentration: 100 nM); 0.000698 ± 1.7e-05 in test [3] (setting [21]); 0.000742 in test [3] (setting [22]). The “peptide microarray binding signal” value in test [4] (setting [21]) worked out at 0.00202 ± 0.0002; in test [4] (setting [22]) it was 0.000461.

As to ARTKQTARKSTGG [H3 1-13 A Rme2a T Kme Q T A R K S T G G], the “peptide microarray binding signal” value in test [1] (peptide modifications: H3R2me2a H3K4me1, binder concentration: 50 nM) is 0.0111 ± 0.00026; in test [1] (peptide modifications: H3R2me2a H3K4me1, binder concentration: 500 nM), 0.0211 ± 0.001; in test [2] (peptide modifications: H3R2me2a H3K4me1, binder concentration: 10 nM) it was 0.00585 ± 0.00028; in test [2] (peptide modifications: H3R2me2a H3K4me1, binder concentration: 100 nM), 0.0274 ± 0.013; in test [3] (setting [23]) it was 0.0329 ± 0.01; in test [3] (setting [24]) it was 0.0417 ± 0.011. Besides, the “peptide microarray binding signal” value in test [4] (setting [23]) came to 0.00468 ± 0.00097; in test [4] (setting [24]), 0.00352 ± 0.00019.
